For 88 compounds, inhibition results are on record in PubChem BioAssay AID602252 (Broad Institute, 2012).

By inhibition is commonly meant the relative decrease from the control value, in per cent.

The structures appear in SMILES notation. About 2,700 (0.9%) of roughly 300,000 compounds were called active. For the sample, actives were picked, then their nearest neighbours and some compounds at random. Unmarked numbers belong to inactive results.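 The calls were made as follows: active = mean inhibition of at least 30% with at least half of replicates also reaching 30%; inconclusive = no clear call, values can overlap the other calls; inactive = the rest.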

The experiment concerns the target Golgi-associated PDZ and coiled-coil motif-containing protein (Homo sapiens) (UniProt Q9HD26). Description: blockade of CAL PDZ-reporter peptide interaction – biochemical, fluorescence polarization, untagged CAL PDZ, HTS, primary screen (AID 602252).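 Also: 0% = DMSO neutral control and 100% = excess unlabeled competitor peptide PRC23.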 Conditions: purified CAL PDZ, TMR-peptide fluorescence polarization, 1 h; at 24.9 µM; active compounds read high. In general terms: Polarisation of emitted light reports the rotation of a fluorescent probe.
As for `O=C(c1ccc2c(c1)C(=O)N(Cc1ccncc1)C2=O)N1CCN(S(=O)(=O)c2ccc(OC(F)(F)F)cc2)CC1`, the inhibition was -4.84%.
The same measure for `O=C1NC(c2ccc(-c3ccccc3[N+](=O)[O-])o2)C(C(=O)c2ccc(Cl)cc2)C(O)(C(F)(F)F)N1` (stereo not drawn): -0.998%; for `CN(C(=O)CSc1nnc(Nc2ccccc2)s1)C1CCS(=O)(=O)C1` (stereo not drawn): -5.88%; for `CSCCC(NS(=O)(=O)c1ccc(C)cc1)C(=O)N1CCCC1` (stereo not drawn): 68.8% (active).
The same measure for `COc1ccc(CC(=O)Nc2nc(-c3ccc(F)c(F)c3)cs2)cc1OC`: -3.84%.
The same measure for `N#CC1=C(N)Oc2cc(N)ccc2C1c1ccccc1` (stereo not drawn): 2.39%; for `O=C(Nc1nnc(CCc2ccccc2)s1)C1CCCO1` (stereo not drawn): 32% (active); for `CC1CCCCC12NC(=O)N(CC(=O)OCc1c(F)cccc1Cl)C2=O` (stereo not drawn): -9.25%.
On to `CC(C)(C)NC(=O)Cn1cnc2cc([N+](=O)[O-])ccc2c1=O`, for which the inhibition is -5.79%.
The same measure for `Cn1cncc1C#Cc1c(-c2ccsc2)sc2ccccc12`: -4.14%; for `COc1cccc(CNC(=O)CCC2CCCN(C(=O)c3ccoc3C)C2)c1` (stereo not drawn): 56.3% (active); for `Cn1cccc1/C=C1\SC(=O)N(CC(=O)Nc2ccc(F)cc2)C1=O`: -5.97%.
As to `O=[N+]([O-])c1ccc(N/N=C/c2ccccc2)cc1`, the inhibition is 4.6%.
In the case of `Cn1c(-c2ccccc2)c[n+]2c1CCCCC2` it was -4.71%.
In the case of `Oc1ccc(/C=N/Nc2nc(-c3ccccc3F)nc3ccccc23)c(O)c1` it was 4.73%; in that of `Cc1ncoc1C(=O)NCCC(c1ccccc1)c1ccccc1`, 56.7% (active).
Regarding `O=C1CN(C(=O)COC(=O)/C=C/c2ccc(F)cc2)c2ccccc2N1`, the inhibition was -2.46%.
On to `CSc1ncccc1C(=O)NCC(c1ccco1)N1CCCCC1` (stereo not drawn), for which the inhibition is 63.8% (active).
In the case of `CN(CCc1ccccc1)C(=O)c1cccc(NC(=O)Cc2ccc([N+](=O)[O-])cc2)c1`, the inhibition was 0.702%.
The same measure for `Cn1cccc1/C=C1\SC(=S)N(NC(=O)c2ccc(Cl)cc2)C1=O`: 64.1% (active).
On to `O=C(CSc1nc2ccccc2c(=O)n1-c1ccccc1F)N1CCOCC1`, for which the inhibition is -2.27%.
As to `O=C(Nc1c(Br)cc2c(c1Br)Cc1ccccc1-2)C(F)(F)F`, the inhibition was -4.34%.
`Cc1csc(SCC(=O)N(c2ccccc2)C(C)C)n1`: the inhibition was -3.25%.
The same measure for `O=c1[nH]c2ccc(S(=O)(=O)N3CCCC3)cc2[nH]1`: -3.37%; for `CC(C)c1nc2ccc(C(=O)O)cc2[nH]1`: 1.18%.
In the case of `COc1ccccc1NC(=O)CN(c1ccccc1OC)S(=O)(=O)c1ccccc1` it was 0.854%; in that of `COc1ccc(/C=C/c2noc(-c3ccccc3OC(C)=O)n2)cc1`, 87% (active); in that of `COc1ccc(C(=O)NCc2nnc(SCC(=O)Nc3cccc(OC)c3)o2)cc1`, -4.41%.
In the case of `CC(C)OC(=O)c1ccc(NCc2cc(O)ccc2O)cc1Cl`, the inhibition is 0.191%.
Consider `Cc1cccc(OCC(=O)OCC(=O)Nc2ccc(Cl)cn2)c1`, for which the inhibition was 74.8% (active).
The same measure for `CC(=O)OCC1(O)CC23CCC4c5ccoc5CCC4(C)C2CCC1C3` (stereo not drawn): -3.61%.
In the case of `Cc1cc(S(=O)(=O)NCc2ccccn2)c(Cl)cc1Cl` it was -2.31%; in that of `COc1cccc(CNC(=O)CCC2CCCN(Cc3ccc(OC(F)F)cc3)C2)c1` (stereo not drawn), 7.33%.
In the case of `FC(F)(F)Oc1ccc(NC(=S)NCc2ccccc2)cc1` it was 2.02%; in that of `CC(C)Cc1nnc(NC(=O)CCc2ccccc2)s1`, -1.93%; in that of `CC(C)(C)C(=O)Nc1cccc(-c2ccc[nH]2)n1`, -1.63%.
For the compound `Cc1c(C(N)=O)sc2ncn(CCOc3ccccc3)c(=O)c12`, the inhibition is 40.6% (active).
For the compound `C=CCN1C=C(C(=O)c2ccccc2)C(=O)CC1`, the inhibition is 6.82%.
In the case of `COc1ccc(C(=O)CSc2nnc(COc3ccccc3)n2Cc2ccco2)cc1` it was -1.09%.
Turning to `Fc1ccc2cnc(-c3ccccc3)cc2c1`, the inhibition was -0.668%.
In the case of `O=C(CNC(=O)c1cc(S(=O)(=O)N2CCOCC2)ccc1N1CCCC1)Nc1ccc(F)c(F)c1` it was -2.42%; in that of `CCOc1ccc(CCNC(=O)COC(=O)C2CCN(S(=O)(=O)c3ccccc3)CC2)cc1OCC`, -1.05%.
In the case of `CSc1ncnc2c1ncn2CC(=O)C1CCC2C3CCC4=CC(=O)CCC4(C)C3CCC12C` (stereo not drawn) it was 2.07%; in that of `O=C(C1CCN(C2CCN(Cc3cccc4c3OCO4)CC2)CC1)N1CCOCC1`, 37.8% (active).
For `CCOC(=O)c1nnn(-c2nc(OC)nc(N(C)C)n2)c1-c1ccccc1`, the inhibition is 14.6%.
`O=[N+]([O-])c1ccc(NS(=O)(=O)c2ccccc2)c(Cl)c1`: the inhibition was -10.2%.
In the case of `COc1cc(/C=C/C(=O)Nc2ccc(OC)c(S(=O)(=O)N3CCOCC3)c2)ccc1OCC#N` it was -3.83%; in that of `CN(c1ccccc1)S(=O)(=O)c1ccc(C(=O)N2CCN(c3ccccc3Cl)CC2)cc1`, -2.37%; in that of `CCCn1c(=O)c(C(=O)Nc2cc(C)ccn2)c(O)c2ccccc21`, -3.7%.
In the case of `CCOc1ccc(NC(=O)CN(C)CC(=O)Nc2cccc(Cl)c2C)cc1OCC` it was -7.09%; in that of `CCN(CC(=O)NCc1ccco1)S(=O)(=O)c1ccc(F)cc1`, -5.17%; in that of `O=[N+]([O-])c1ccc(COc2ccccc2CN2CCOCC2)cc1`, 0.702%.
On to `COc1ccc(CNC(=O)C[C@H]2C[C@H](C(=O)N3CCOCC3)[C@@]3(C)c4[nH]c5cc(CCC(=O)N(C)C)ccc5c4CCN3C2=O)cc1OC`, for which the inhibition was -5.01%.
The same measure for `COC[C@@H]1NS(=O)(=O)c2ccc(Br)cc2O[C@H]1c1ccccc1`: -7.2%; for `O=C(O)c1cnn2c(C(F)(F)F)cc(-c3ccccc3)nc12`: 0.025%.
As to `COC(=O)c1ccc(NCc2cc(O)ccc2O)cc1`, the inhibition is 0.712%.
In the case of `COc1cccc(NC(=O)N2CCC(NC(=O)C(Cc3cccc(C)c3)NC(C)=O)CC2)c1` (stereo not drawn) it was -5.2%.
`CC(=O)N1CCN(C(=O)C2(NC(=O)Nc3ccc(C)cc3)CCCCC2)CC1`: the inhibition was 48% (active).
The same measure for `Cc1csc(NC(=O)C2CCN(S(=O)(=O)c3ccccc3)CC2)n1`: 3.13%; for `O=C(Cc1cccs1)N/N=C/c1ccc(OCc2ccccc2)cc1`: -1.99%.
Take `Cc1c(NC(=O)CN(C)CC(=O)Nc2ccc(F)c(F)c2F)c(=O)n(-c2ccccc2)n1C`: the inhibition was -3.99%.
As for `COc1cc(OC)cc(-c2nnc(N(C)C(=O)c3ccncc3)s2)c1`, the inhibition was -5.84%.
On to `CC(C)N(C(=O)[C@H]1C[C@H](CC(=O)NC(C)(C)C)C(=O)N2CCc3c([nH]c4ccc(Cl)cc34)[C@]12C)C(C)C`, for which the inhibition was 1.76%.
In the case of `O=C(OCC(=O)N1CCOCC1)c1ccc(N2CCOCC2)c([N+](=O)[O-])c1` it was 53.8% (active).
The same measure for `CC(C)NC(=O)Nc1cccc2c1O[C@@H](CN(C)S(=O)(=O)c1ccc(F)cc1)[C@@H](C)CN([C@H](C)CO)C2=O`: -0.185%; for `Cc1ccc(S(=O)(=O)N2C[C@@H]3CCCC[C@@H]3[C@@H](C)[C@H]2c2cn(Cc3ccccc3)c3ccc(F)cc23)cc1`: -5.03%; for `CN(c1ccccc1)S(=O)(=O)c1ccc(NC(=O)COc2ccccc2)cc1`: -1.05%.
The same measure for `Cc1cc(C)c2c(-n3cccc3)c(C(=O)NNS(=O)(=O)c3ccc(F)cc3)sc2n1`: 44.4% (active); for `O=C(c1cc(S(=O)(=O)N2CCOCC2)ccc1Cl)N1CCOCC1`: -1.76%.
With `C=CC[C@@H](Cc1ccc(F)cc1)C(=O)OC[C@H]1CCCN1C(=O)[C@H](CC=C)CC(=O)N(CCO)Cc1ccccc1`, the inhibition is -2.32%.
The same measure for `CC(=O)Nc1ccc(S(=O)(=O)NCCC(=O)N2CCN(c3ccccc3Cl)CC2)cc1`: -2.76%; for `Cc1cc([N+](=O)[O-])ccc1NS(=O)(=O)c1ccccc1`: 2.21%.
The same measure for `COc1ccc(S(=O)(=O)Nc2ccc(O)c(Sc3nc4ccccc4s3)c2)cc1`: 40.1% (active).
Turning to `CN(c1ccccc1)S(=O)(=O)c1cc(C(=O)N2CCN(c3ncccn3)CC2)ccc1Cl`, the inhibition was -2.36%.
Turning to `COc1ccc(N=Cc2c(O)[nH]c3ccccc23)cc1OC`, the inhibition is 0.564%.
In the case of `O=C(Nc1ccc(F)cc1)C(=O)c1cn(CC(=O)N2CCOCC2)c2ccccc12` it was 45.3% (active); in that of `COc1cccc(CC(=O)Nc2nc(-c3ccc(OC)c(OC)c3)cs2)c1`, -0.162%.
In the case of `COc1ccc(CC(=O)N[C@@H]2c3cc(OC)c(OC)cc3C[C@H]2OCc2ccccc2)cc1` it was -0.172%.
With `CN(C(=O)c1cccc(NC(=O)C2CCN(C(=O)OC(C)(C)C)CC2)c1)C1CCC1`, the inhibition was -3.04%.
In the case of `CS(=O)(=O)N1CCc2cc(C(=O)Nc3ccccc3Br)ccc21` it was -1.26%; in that of `COc1ccc(CNCCCn2cnc3c(OCc4ccccc4)ncnc32)cc1`, -2.18%.
In the case of `CC(=O)CSc1nc(CCc2ccccc2)c(C#N)c(=O)[nH]1` it was -3.06%; in that of `OC(CNCc1ccc2c(c1)OCO2)COc1ccccc1` (stereo not drawn), -0.826%; in that of `C=CCNc1cnn(-c2ccc(C)cc2)c(=O)c1Cl`, 82% (active).
Take `N=c1c2c(-c3ccccc3)c(-c3ccccc3)oc2ncn1Cc1ccco1`: the inhibition was 4.45%.
`Cc1cnc(NC(=O)c2ccc(Cl)nc2)s1`: the inhibition is 5.61%.
Take `OC(CNCCc1ccc(Cl)cc1Cl)COc1ccccc1` (stereo not drawn): the inhibition is 64.2% (active).
As for `C=CC(=O)Nc1ccc(Nc2ccnc(Nc3ccc(N4CCN(C)CC4)cc3)n2)cc1`, the inhibition was -0.863%.
